# In article PMC9911399, “Two distinct binding modes provide the RNA-binding protein RbFox with extraordinary sequence specificity”:
# Substitutions are numbered along the chain they refer to; changes in the protein carry UniProt numbers. Over roughly 16,000 sequences, “ka relative to ugcaugu” has its median near 0.096; the highest 2% begin near 0.35. This excerpt belongs to a sample that is enriched for the highest values.
# T1: RBFOX1 RRM RbFoxmut (Fox-RRM*) (Homo sapiens, UniProt Q9NWB1 109-208, R118D;E147R;N151S;E152T)
# T1 sequence: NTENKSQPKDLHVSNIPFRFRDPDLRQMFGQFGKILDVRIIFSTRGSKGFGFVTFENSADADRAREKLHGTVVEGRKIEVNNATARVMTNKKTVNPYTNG
# B1: AGGUGCA (DNA:RNA)
# RNA: GGGAGACCGGAAUUCAGAUUGUCCAGGUGCAUUAAAUCCCGUCGUAGCCACCA
# DNA 1: CAATCTGAATTCCGGTCTCCC
# DNA 2: TGGTGGCTACGACGGGATT
# B2: GUAUUCU (DNA:RNA)
# RNA: B1 RNA with A25G, G26U, G27A, G29U, A31U
# DNA 1: CAATCTGAATTCCGGTCTCCC
# DNA 2: TGGTGGCTACGACGGGATT
# B3: UCCUAGU (DNA:RNA)
# RNA: B1 RNA with A25U, G26C, G27C, G29A, C30G, A31U
# DNA 1: CAATCTGAATTCCGGTCTCCC
# DNA 2: TGGTGGCTACGACGGGATT
# B4: UUCUCAG (DNA:RNA)
# RNA: B1 RNA with A25U, G26U, G27C, G29C, C30A, A31G
# DNA 1: CAATCTGAATTCCGGTCTCCC
# DNA 2: TGGTGGCTACGACGGGATT
# B5: CGGCGAA (DNA:RNA)
# RNA: B1 RNA with A25C, U28C, C30A
# DNA 1: CAATCTGAATTCCGGTCTCCC
# DNA 2: TGGTGGCTACGACGGGATT
# B6: GUUUAAG (DNA:RNA)
# RNA: B1 RNA with A25G, G26U, G27U, G29A, C30A, A31G
# DNA 1: CAATCTGAATTCCGGTCTCCC
# DNA 2: TGGTGGCTACGACGGGATT
# B7: UCCCAUG (DNA:RNA)
# RNA: GGGAGACCGGAAUUCAGAUUGUCCUCCCAUGUUAAAUCCCGUCGUAGCCACCA
# DNA 1: CAATCTGAATTCCGGTCTCCC
# DNA 2: TGGTGGCTACGACGGGATT
# B8: GGCGAUG (DNA:RNA)
# RNA: B7 RNA with U25G, C26G, C28G
# DNA 1: CAATCTGAATTCCGGTCTCCC
# DNA 2: TGGTGGCTACGACGGGATT
# B9: GUCGUCG (DNA:RNA)
# RNA: B7 RNA with U25G, C26U, C28G, A29U, U30C
# DNA 1: CAATCTGAATTCCGGTCTCCC
# DNA 2: TGGTGGCTACGACGGGATT
# B10: GUCGAUG (DNA:RNA)
# RNA: B7 RNA with U25G, C26U, C28G
# DNA 1: CAATCTGAATTCCGGTCTCCC
# DNA 2: TGGTGGCTACGACGGGATT
# B11: GAUGUCG (DNA:RNA)
# RNA: B1 RNA with A25G, G26A, G27U, U28G, G29U, A31G
# DNA 1: CAATCTGAATTCCGGTCTCCC
# DNA 2: TGGTGGCTACGACGGGATT
# B12: CGUCCCG (DNA:RNA)
# RNA: B1 RNA with A25C, G27U, U28C, G29C, A31G
# DNA 1: CAATCTGAATTCCGGTCTCCC
# DNA 2: TGGTGGCTACGACGGGATT
# B13: GGAAUCG (DNA:RNA)
# RNA: B1 RNA with A25G, G27A, U28A, G29U, A31G
# DNA 1: CAATCTGAATTCCGGTCTCCC
# DNA 2: TGGTGGCTACGACGGGATT
# B14: CGCGUAA (DNA:RNA)
# RNA: B1 RNA with A25C, G27C, U28G, G29U, C30A
# DNA 1: CAATCTGAATTCCGGTCTCCC
# DNA 2: TGGTGGCTACGACGGGATT
# B15: AACGAAC (DNA:RNA)
# RNA: B7 RNA with U25A, C26A, C28G, U30A, G31C
# DNA 1: CAATCTGAATTCCGGTCTCCC
# DNA 2: TGGTGGCTACGACGGGATT
# B16: UAAUUGU (DNA:RNA)
# RNA: B1 RNA with A25U, G26A, G27A, G29U, C30G, A31U
# DNA 1: CAATCTGAATTCCGGTCTCCC
# DNA 2: TGGTGGCTACGACGGGATT
# B17: GGCUGUC (DNA:RNA)
# RNA: B1 RNA with A25G, G27C, C30U, A31C
# DNA 1: CAATCTGAATTCCGGTCTCCC
# DNA 2: TGGTGGCTACGACGGGATT
# B18: AUUCUUA (DNA:RNA)
# RNA: B1 RNA with G26U, G27U, U28C, G29U, C30U
# DNA 1: CAATCTGAATTCCGGTCTCCC
# DNA 2: TGGTGGCTACGACGGGATT
# B19: CUGCAUG (DNA:RNA)
# RNA: B7 RNA with U25C, C26U, C27G
# DNA 1: CAATCTGAATTCCGGTCTCCC
# DNA 2: TGGTGGCTACGACGGGATT
# B20: CUGCAUA (DNA:RNA)
# RNA: B7 RNA with U25C, C26U, C27G, G31A
# DNA 1: CAATCTGAATTCCGGTCTCCC
# DNA 2: TGGTGGCTACGACGGGATT
# B21: UGCCAUA (DNA:RNA)
# RNA: B7 RNA with C26G, G31A
# DNA 1: CAATCTGAATTCCGGTCTCCC
# DNA 2: TGGTGGCTACGACGGGATT
# B22: CCCUGCA (DNA:RNA)
# RNA: B1 RNA with A25C, G26C, G27C
# DNA 1: CAATCTGAATTCCGGTCTCCC
# DNA 2: TGGTGGCTACGACGGGATT
# B23: UGCAUGU (DNA:RNA)
# RNA: B7 RNA with C26G, C28A, A29U, U30G, G31U
# DNA 1: CAATCTGAATTCCGGTCTCCC
# DNA 2: TGGTGGCTACGACGGGATT
# B24: UGCCAUG (DNA:RNA)
# RNA: B7 RNA with C26G
# DNA 1: CAATCTGAATTCCGGTCTCCC
# DNA 2: TGGTGGCTACGACGGGATT
# B25: UGCAUAU (DNA:RNA)
# RNA: B7 RNA with C26G, C28A, A29U, U30A, G31U
# DNA 1: CAATCTGAATTCCGGTCTCCC
# DNA 2: TGGTGGCTACGACGGGATT
# B26: UGCCAUC (DNA:RNA)
# RNA: B7 RNA with C26G, G31C
# DNA 1: CAATCTGAATTCCGGTCTCCC
# DNA 2: TGGTGGCTACGACGGGATT
# B27: UGCAUUU (DNA:RNA)
# RNA: B7 RNA with C26G, C28A, A29U, G31U
# DNA 1: CAATCTGAATTCCGGTCTCCC
# DNA 2: TGGTGGCTACGACGGGATT
# B28: CGCGCUA (DNA:RNA)
# RNA: B1 RNA with A25C, G27C, U28G, G29C, C30U
# DNA 1: CAATCTGAATTCCGGTCTCCC
# DNA 2: TGGTGGCTACGACGGGATT
# B29: AUACCAG (DNA:RNA)
# RNA: B7 RNA with U25A, C26U, C27A, A29C, U30A
# DNA 1: CAATCTGAATTCCGGTCTCCC
# DNA 2: TGGTGGCTACGACGGGATT
# B30: CCAGGGG (DNA:RNA)
# RNA: B7 RNA with U25C, C27A, C28G, A29G, U30G
# DNA 1: CAATCTGAATTCCGGTCTCCC
# DNA 2: TGGTGGCTACGACGGGATT
# B31: CUUGUUU (DNA:RNA)
# RNA: B7 RNA with U25C, C26U, C27U, C28G, A29U, G31U
# DNA 1: CAATCTGAATTCCGGTCTCCC
# DNA 2: TGGTGGCTACGACGGGATT
# Molecular target: T1, RBFOX1 RRM RbFoxmut (Fox-RRM*)
# Assay: EMSA; HiTS-Eq, 1 nM pool, 10 min; buffer printed only for the single-RNA assays: 10 mM Tris pH 7.5, 150 mM NaCl, 3.4 mM EDTA, 0.001% NP-40, 30 C
# Conditions: tags: His6 N-terminal (pET28a); label: 5' 32P
# How it was run: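 Purified RbFox RRM, wild type or mutant, was incubated for 10 min in 50 µL with 1 nM of a 5′-radiolabelled RNA pool carrying 7 randomized nucleotides, whose flanks were annealed to DNA oligonucleotides, over a series of increasing protein concentrations. Unbound RNA was resolved on 8% native PAGE, cut out, reverse-transcribed, barcoded by PCR and sequenced on an Illumina HiSeq 2500. Relative association constants were derived from changes in read counts for each RNA species versus the control reaction and normalised to the cognate motif.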
row,Binder,binding signal
1,B1,0.21 KA relative to UGCAUGU
2,B2,0.0952 KA relative to UGCAUGU
3,B3,0.117 KA relative to UGCAUGU
4,B4,0.0887 KA relative to UGCAUGU
5,B5,0.0938 KA relative to UGCAUGU
6,B6,0.131 KA relative to UGCAUGU
7,B7,0.0994 KA relative to UGCAUGU
8,B8,0.404 KA relative to UGCAUGU
9,B9,0.15 KA relative to UGCAUGU
10,B10,0.141 KA relative to UGCAUGU
11,B11,0.145 KA relative to UGCAUGU
12,B12,0.0717 KA relative to UGCAUGU
13,B13,0.387 KA relative to UGCAUGU
14,B14,0.114 KA relative to UGCAUGU
15,B15,0.0568 KA relative to UGCAUGU
16,B16,0.0755 KA relative to UGCAUGU

row,Binder,binding signal
1,B17,0.211 KA relative to UGCAUGU
2,B18,0.13 KA relative to UGCAUGU
3,B19,1.34 KA relative to UGCAUGU
4,B20,0.144 KA relative to UGCAUGU
5,B21,0.122 KA relative to UGCAUGU
6,B22,0.186 KA relative to UGCAUGU
7,B23,1 KA relative to UGCAUGU
8,B24,0.509 KA relative to UGCAUGU
9,B25,0.178 KA relative to UGCAUGU
10,B26,0.208 KA relative to UGCAUGU
11,B27,0.137 KA relative to UGCAUGU
12,B28,0.103 KA relative to UGCAUGU
13,B29,0.122 KA relative to UGCAUGU
14,B30,0.0555 KA relative to UGCAUGU
15,B31,0.0932 KA relative to UGCAUGU
